# Data reported in PubChem BioAssay (Tox21).
# Several values for one entry are separate records, joined by “and”; a condition that tells them apart may be missing. Identical values can stand only once. Records with an inconclusive call do not appear. A call without a number means that no potency is given here. Where a structure was tested more than once in an assay, its records may differ in their call. Activity calls are given as the source filed them. Calls come from the whole dose curve; as a rule, active = well fitted cell-killing curve with a large enough effect in the repeat runs; inconclusive = weak or mixed curves, or effect the other way; inactive = no such curve, though single readings can be large or run the other way.
# Assay: qHTS assay to identify small molecule antagonists of the sonic hedgehog signaling (Shh) pathway - cell viability counter screen (AID 1259367); note: nearly all actives have a fitted effect of over 55% in size
# Details: NIH/3T3 Gli1-Luc viability, CellTiter-Fluor, 24 h; series mostly up to 92.4 µM
# Text: National Center for Advancing Translational Sciences [NCATS]
# NIH Chemical Genomics Center [NCGC]
# U.S. Environmental Protection Agency [EPA]
# National Institutes of Environmental Health Sciences [NIEHS]
# National Toxicology Program [NTP]
# U.S. Food and Drug Administration [FDA]
# The sonic hedgehog (Shh) pathway is essential for normal embryonic development. Dysregulation of the Shh pathway can cause severe developmental defects in organs. Therefore chemicals that interfere with the pathway are potential developmental toxicants. A cell line designated 3T3Gli1-Luc (DMB/OARSA/CFSAN/FDA, Laurel, MD), a NIH/3T3 derived clone containing stably integrated Gli1-Luc reporter is used to detect chemical interference of the Shh pathway, by changes in the expression of the firefly Luc gene under the control of the Gli1 transcriptional response element. This cell line was used to screen Tox21 libraries for identifying and prioritizing the potential developmental toxicants that interfere Shh pathway. Conditioned medium-stimulated mode was used to screen for chemicals inhibiting Shh signaling. The cytotoxicity of the compounds was tested in parallel by measuring the cell viability using CellTiter-Fluor assay system (Promega, Madison, WI) in the same wells.
# Tox21 Assay Protocol Summary:
# 3T3 Gli1-Luc cells were dispensed at 2,000 per well in 5uL of culture medium into white solid bottom 1536-well plates (Greiner Bio-One, Monroe, NC) using a Multidrop Combi (Thermo Scientific, Waltham, MA) dispenser. The assay plates were incubated at 37 C and 5% CO2 for 4hr, and then 23nL of compounds dissolved in DMSO and positive control were transferred using a Pintool station (Wako, San Diego, CA). The compound transfer was followed by the addition of 1ul conditioned medium or assay buffer using two separate tips of Flying Reagent Dispenser (FRD, Aurora Discovery, San Diego, CA). The assay plates were incubated at 37C and 5% CO2 for 24hr. For viability read, after 23hr of compound treatment, 1uL of CellTiter-Fluor reagent (Promega Corporation, Madison, WI) was added to each well of the assay plates using Flying Reagent Dispenser (FRD, Aurora Discovery, San Diego, CA) and incubated the assay plates at 37C for 1hr. The fluorescence signal was quantified using a ViewLux plate reader (Perkin Elmer, Shelton, CT).
# Potency is the fitted concentration of half-maximal effect.
row,SMILES,Potency
1,O=[N+]([O-])c1ccc(Cl)c([N+](=O)[O-])c1,3.92 µM (active) and 10.9 µM (active)
2,Clc1ccccc1-c1nnc(-c2ccccc2Cl)nn1,inactive
3,CCOP(=O)(O)OCC (tested in a mixture with another compound),inactive and 42.9 µM (active)
4,CC1CC(=O)O1 (stereo not given),inactive
5,CCCCSP(=O)(SCCCC)SCCCC,inactive
6,NC(=O)CN1CCCC1=O,inactive
7,O=C1C(Cl)=C(Cl)C(=O)c2ccccc21,4.87 µM (active)
8,CCC/C=N/O,inactive
9,O=C1Nc2ccc(Cl)cc2C(c2ccccc2)=NC1O (stereo not given),inactive
10,CC(C)(C#N)N=NC(C)(C)C#N,inactive
11,c1ccc2c(c1)Nc1ccccc1S2,inactive
12,CC(O)CN(CC(C)O)CC(C)O (stereo not given),inactive
13,CS(=O)(=O)NC(=O)c1cc(Oc2ccc(C(F)(F)F)cc2Cl)ccc1[N+](=O)[O-],inactive
14,O=P(OCCCl)(OCCCl)OCCCl,inactive
15,CC(C)(O)C(=O)Nc1ccc([N+](=O)[O-])c(C(F)(F)F)c1,inactive
16,N#CCCCCC#N,inactive
17,COC(=O)Nc1nc2ccccc2[nH]1,inactive
18,Oc1ccc(Cl)cc1Cl,inactive
19,N#CC(c1ccccc1)c1ccccc1,inactive
20,CN(C)c1nc(=O)n(C2CCCCC2)c(=O)n1C,inactive

row,SMILES,Potency
1,O=NN1CCOCC1,inactive
2,CCOS(=O)(=O)OCC,inactive
3,CCOC(=O)c1ccccc1N,inactive
4,CCC(=O)Nc1ccc(Cl)c(Cl)c1,inactive
5,C=CC(Cl)CCl (stereo not given),inactive
6,CC(C)(c1ccccc1)c1ccc(O)c(C(C)(C)c2ccccc2)c1,60.6 µM (active) and 43.3 µM (active)
7,CC(C)Nc1nc(Cl)nc(NC(C)C)n1,inactive
8,CSc1nc(NC(C)C)nc(NC(C)C)n1,inactive
9,O=NN(c1ccccc1)c1ccccc1,inactive
10,CNC(=S)S,inactive
11,CCCCCCCCCC(CC)c1ccc(S(=O)(=O)O)cc1 (stereo not given),inactive
12,c1ccc(C2CO2)cc1 (stereo not given),inactive
13,ClC(Cl)=C(Cl)C(Cl)=C(Cl)Cl,inactive
14,O=[N+]([O-])c1ccc(Nc2ccccc2)cc1,48.9 µM (active)
15,OCCOCCO,14.1 µM (active) and inactive
16,CC1(C)Cc2cccc(O)c2O1,inactive
17,ClC(Cl)(Cl)c1ccccc1,inactive
18,Brc1ccc(Br)cc1,inactive
19,Nc1ccc2ccccc2c1,inactive
20,N#Cc1c(Cl)c(Cl)c(Cl)c(C#N)c1Cl,2.39 µM (active) and 6.86 µM (active)
